E coli growth-1 = inhibitors of Escherichia coli growth | OD600, 23 h; stronger effect = lower value | OD600 absorbance (concentration not given with the values) | 330,000 compounds, 0.21% hits;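 active = OD600 absorbance below the run mean of sample wells minus 3.6 SD, in any replicate, cut at about 0.56 in these data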
AddAB inh = less growth of phage-infected E. coli with AddAB; E. coli expressing H. pylori AddAB, absorbance growth; inhibition, % at 11.9 µM; 330,000 compounds, 0.29% hits; AID 435030; in the data active = inhibition above about 12%
phage Ecoli inh = E. coli growth loss with phage present; growth absorbance; inhibition, % at 11.9 µM; 360,000 compounds, 0.26% hits; in the data active = inhibition above about 11%
E coli growth-2 = reduces bacterial viability in AddAB counter-screen; E. coli V3065 growth, OD600 absorbance, 18 h; inhibition, % at 11.9 µM; 330,000 compounds, 0.27% hits; AID 449728;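 active = inhibition above the campaign's mean inhibition across all tested compounds plus 3 SD, cut at about 9.9% in these data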;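 also: uninfected addAB+ strain grown without phage in ampicillin broth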
Tat export inh = E. coli Tat transport inhibition. E. coli MC4100 TorA-mCherry Tat export, fluorescence. inhibition, % at 10 µM. 340,000 compounds, 0.036% hits;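 active = mean replicate inhibition at least 50% and at least half of replicates individually reaching 50%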;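 also: exported cargo escapes ClpAP degradation while cytoplasmic cargo is degraded and loses fluorescence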
AddAB confirm = confirmation screen: growth loss of phage-infected E. coli expressing H. pylori AddAB | shares compounds with AddAB inh | E. coli V3065 expressing H. pylori AddAB, T4 phage, OD; T4 phage with gene 2 nonsense mutations | inhibition, % at 11.9 µM | 880 compounds, 64% hits;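 active = mean inhibition above a set limit taken from the earlier primary screen, cut at about 13% in these data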;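 also: higher means less bacterial growth since AddAB block lets phage replicate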
RecBCD counter = counter-screen: growth loss of RecBCD+ E. coli with mutant T4 phage; 880 compounds, 73% hits; inhibition, % at 11.9 µM; E. coli V66 + mutant T4 phage, OD growth; shares compounds with AddAB inh; AID 488955;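 active = mean inhibition above the mean of solvent-only control wells plus 3 SD, cut at about 4% in these data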;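 also: optical density read after an 18 h incubation at 37 °C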
Bact viability = counter-screen for AddAB inhibitors: inhibitors of bacterial viability | 880 compounds, 35% hits | shares compounds with AddAB inh | absorbance (AddAB counterscreen) | inhibition, % at 11.9 µM; in the data active = inhibition above about 25%
Numbers stand for hits. Sampled rows, rich in hits. Any-hit rate of the full collection: about 0.5%.

How did O=c1c(O)c(-c2ccccc2)oc2cc(O)cc(O)c12 do in these assays?
E coli growth-1: inactive; AddAB inh: inactive; phage Ecoli inh: inactive; E coli growth-2: inactive; Tat export inh: inactive

Results for O=C(N/N=C\c1ccc(F)cc1)c1ccc(Cn2cc(Br)c([N+](=O)[O-])n2)o1 ?
AddAB inh: 36; phage Ecoli inh: inactive; E coli growth-2: 33; Tat export inh: inactive; AddAB confirm: 54; RecBCD counter: 5.8; Bact viability: 38

What do the screens show for `O=C(CCNC(=O)c1ccco1)Nc1cccc(Br)c1`?
E coli growth-1: inactive; AddAB inh: 14.3; phage Ecoli inh: inactive; E coli growth-2: inactive; Tat export inh: inactive; AddAB confirm: inactive; RecBCD counter: inactive; Bact viability: inactive

Results for CCC(C)Sc1ccc(C2N[C@@](Cc3ccccc3)(C(=O)OC)C3C(=O)N(CC)C(=O)C23)cc1 (stereo partly specified) ?
E coli growth-1: inactive

How did COc1cccc(/C=N\NC(=O)c2ccc(Cn3cc(Br)c([N+](=O)[O-])n3)o2)c1O do in these assays?
AddAB inh: 16.4; phage Ecoli inh: inactive; E coli growth-2: 9.9; Tat export inh: inactive; AddAB confirm: 30.7; RecBCD counter: 7.1; Bact viability: inactive

What do the screens show for `CC#CCN1c2ccccc2[C@]23CC(C(=O)OC)N(C(=O)OCC)C2=NC(C(=O)OC)=C(C(=O)OC)C13` (stereo partly specified)?
E coli growth-1: inactive

How did Cc1ccc(C)c(/C=C/C(=O)c2ccccc(=O)c2O)c1 do in these assays?
E coli growth-1: inactive; AddAB inh: 15; phage Ecoli inh: inactive; E coli growth-2: 12; Tat export inh: inactive; AddAB confirm: inactive; RecBCD counter: 6.5; Bact viability: inactive

How did Cc1ccc(/C=C2\C(=O)Nc3ccccc32)o1 do in these assays?
E coli growth-1: 0.51; AddAB inh: 62; phage Ecoli inh: 17; E coli growth-2: 19; Tat export inh: inactive; AddAB confirm: 98; RecBCD counter: 14; Bact viability: 44

How did O=C(NCC1CC1(Cl)Cl)Nc1ccc(Cl)c(Cl)c1 (stereo unspecified) do in these assays?
E coli growth-1: 0.43; AddAB inh: 13; phage Ecoli inh: inactive; E coli growth-2: inactive; Tat export inh: inactive; AddAB confirm: inactive; RecBCD counter: 13; Bact viability: inactive

How did CC1C(C#N)=C(N)OC2=C1C(=O)CC(c1ccccc1)C2 (stereo unspecified) do in these assays?
E coli growth-1: inactive; AddAB inh: 97.1; phage Ecoli inh: inactive; E coli growth-2: 73.5; Tat export inh: inactive; AddAB confirm: inactive; RecBCD counter: inactive; Bact viability: inactive

What do the screens show for `CCOC(=O)N/N=C(/C)c1ccc([N+](=O)[O-])o1`?
AddAB inh: 32; phage Ecoli inh: inactive; E coli growth-2: 30; Tat export inh: inactive; AddAB confirm: 101; RecBCD counter: 13; Bact viability: 39

Results for CC(OC(=O)N1CCN(C(c2ccccc2)c2ccccc2)CC1)C1O[C@@]2(C)CCCC1O2 (stereo partly specified) ?
E coli growth-1: inactive

What do the screens show for `CC1C(=O)N2CCCc3cc(S(=O)(=O)N(C)c4ccccc4)cc1c32` (stereo unspecified)?
E coli growth-1: inactive; AddAB inh: 43.9; phage Ecoli inh: inactive; E coli growth-2: 23.0; Tat export inh: inactive; AddAB confirm: inactive; RecBCD counter: inactive; Bact viability: inactive

Results for O=C(/C=C/c1ccccc1Cl)c1ccccc(=O)c1O ?
E coli growth-1: inactive; AddAB inh: 15; phage Ecoli inh: inactive; E coli growth-2: inactive; Tat export inh: inactive; AddAB confirm: inactive; RecBCD counter: 8.3; Bact viability: inactive

Results for O=C(NCCc1ccc(Cl)cc1)C1CCN(S(=O)(=O)c2cccc3nonc23)CC1 ?
E coli growth-1: inactive; AddAB inh: inactive; phage Ecoli inh: inactive; E coli growth-2: inactive; Tat export inh: inactive

How did O=[N+]([O-])c1ccc(/C=N/n2cnc3ccccc32)s1 do in these assays?
AddAB inh: 15.4; phage Ecoli inh: inactive; E coli growth-2: inactive; Tat export inh: inactive; AddAB confirm: 97.7; RecBCD counter: 5.9; Bact viability: inactive

Results for CCN(C(=O)C1CCCN(c2nc(-c3ccc(OC)cc3)no2)C1)c1ccccc1F (stereo unspecified) ?
E coli growth-1: inactive; AddAB inh: 22; phage Ecoli inh: inactive; E coli growth-2: inactive; Tat export inh: inactive; AddAB confirm: inactive; RecBCD counter: inactive; Bact viability: inactive

What do the screens show for `Cc1cccc(C=NNC(=O)c2cc(Br)ccc2OCc2ccccc2)n1`?
E coli growth-1: inactive

Results for Clc1ccc(C2C3CN(CC4CCCCC4)C(c4ccccc4)C34CC2(c2cccnc2)C4)cn1 (stereo unspecified) ?
E coli growth-1: inactive

How did CC(O)c1nc2ccccc2n1CC(=O)Nc1ccc2c(c1)OCCO2 (stereo unspecified) do in these assays?
E coli growth-1: inactive; AddAB inh: inactive; phage Ecoli inh: inactive; E coli growth-2: inactive; Tat export inh: inactive

How did COc1ccc2c(CC(=O)OCC(=O)Nc3cccc(S(N)(=O)=O)c3)coc2c1 do in these assays?
E coli growth-1: inactive; AddAB inh: 97.5; phage Ecoli inh: inactive; E coli growth-2: 96.4; Tat export inh: inactive; AddAB confirm: inactive; RecBCD counter: inactive; Bact viability: inactive

What do the screens show for `C#CCOCCOCCOCCNc1nc(N2CCN(C(=O)C(C)n3cc(CCC(=O)O)nn3)CC2)nc(N2CCN(C(=O)C(Cc3ccc(O)cc3)n3cc(CCO)nn3)CC2)n1` (stereo unspecified)?
E coli growth-1: inactive

How did CC1(C)Cc2c(cnn2-c2ccccc2)C(=O)C1=NNC(=O)c1ccccc1O do in these assays?
E coli growth-1: inactive

Results for CCn1cc(C(=O)O)c(=O)c2cc(F)c(N3CCN(C(=S)NC(=O)c4ccccc4Cl)CC3)cc21 ?
E coli growth-1: 0.075; AddAB inh: 98; phage Ecoli inh: inactive; E coli growth-2: 84; Tat export inh: inactive; AddAB confirm: 102; RecBCD counter: 100; Bact viability: 102

How did CCCCc1ccc(NC(=O)CSc2nc3ncccc3[nH]2)cc1 do in these assays?
E coli growth-1: inactive; AddAB inh: inactive; phage Ecoli inh: inactive; E coli growth-2: inactive; Tat export inh: inactive

How did CC1=NN(C(=O)c2ccc(Cn3cc(Br)c([N+](=O)[O-])n3)o2)C(O)(C(F)(F)F)C1 (stereo unspecified) do in these assays?
E coli growth-1: inactive; AddAB inh: 18.3; phage Ecoli inh: inactive; E coli growth-2: inactive; Tat export inh: inactive; AddAB confirm: inactive; RecBCD counter: inactive; Bact viability: inactive

Results for CN(N=Cc1cccs1)c1cc(=O)n(C)c(=O)[nH]1 ?
E coli growth-1: inactive

How did Cc1nc2oc3c(=O)[nH]cnc3c2c2c1COC(C)(C)C2 do in these assays?
E coli growth-1: inactive; AddAB inh: 31; phage Ecoli inh: inactive; E coli growth-2: inactive; Tat export inh: inactive; AddAB confirm: inactive; RecBCD counter: inactive; Bact viability: inactive

Compound activity as filed in PubChem.
